PLK1 kinase inh: human PLK1 kinase inhibitors, primary screen, biochemical, TR-FRET; Serine/threonine-protein kinase PLK1 (Homo sapiens), P53350; recombinant PLK1 kinase, TR-FRET peptide phosphorylation; inhibition, % at 10 µM; 97,000 compounds, 0.53% hits;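 active = inhibition of 50% or more in the single-concentration screen; inactive = inhibition below 50%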;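 also: 0% = DMSO max control and 100% = H-89 dihydrochloride min control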
CYP2C9 inh: blockers of cytochrome P450 2C9 activity – biochemical, luminescence, ADME assay, primary screen | 96,000 compounds, 20% hits | CYP2C9 Supersomes, luciferin-H conversion | inhibition, % at 5 µM | AID 777, 2007;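 active = blocking of liver enzyme CYP2C9 beyond about 50% at 5 µM, limit read from the data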
Target sequence (P11712 whole entry, looked up): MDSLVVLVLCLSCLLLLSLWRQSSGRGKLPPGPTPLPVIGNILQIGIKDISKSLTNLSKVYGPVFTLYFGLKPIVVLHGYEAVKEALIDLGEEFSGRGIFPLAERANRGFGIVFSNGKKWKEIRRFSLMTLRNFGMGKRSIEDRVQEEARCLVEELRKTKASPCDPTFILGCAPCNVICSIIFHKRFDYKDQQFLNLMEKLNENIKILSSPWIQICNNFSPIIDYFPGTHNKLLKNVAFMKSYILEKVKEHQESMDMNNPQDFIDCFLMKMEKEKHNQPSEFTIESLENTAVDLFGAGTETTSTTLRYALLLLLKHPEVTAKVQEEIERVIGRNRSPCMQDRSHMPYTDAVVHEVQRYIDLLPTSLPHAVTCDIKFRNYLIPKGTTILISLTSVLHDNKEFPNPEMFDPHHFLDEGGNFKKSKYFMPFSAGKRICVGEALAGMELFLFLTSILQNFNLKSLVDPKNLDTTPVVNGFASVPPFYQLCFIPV
CYP2C9 act: human CYP2C9 activators, primary screen, biochemical, luminescence; recombinant CYP2C9, luciferin-H conversion; hits give high values; factor 1 = untreated enzyme, 0 = blocked; activation factor at 5 µM; 96,000 compounds, 1.4% hits;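 active = activation factor of 2 or more for CYP2C9 at a 5 µM dose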;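 also: 0 = sulfaphenazole-blocked wells and 1 = vehicle-only wells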
CYP2C19 inhib: blockers of cytochrome P450 2C19 activity – biochemical, luminescence, ADME assay, primary screen; inhibition, % at 5 µM; CYP2C19 Supersomes, luciferin-H EGE luminescence, 30 min; AID 778, 2007; 96,000 compounds, 21% hits; P33261;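 active = CYP2C19 inhibition above a set limit at 5 µM in the primary screen, cut at about 50% in these data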;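 also: plate controls were negative control wells for no effect and 2.5 mM tranylcypromine positive control for full effect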
CYP2C19 activ: human CYP2C19 activators, primary screen, biochemical, luminescence | Cytochrome P450 2C19 (Homo sapiens), P33261 | recombinant CYP2C19, luciferin-H EGE luminescence; hits give high values; 0 = fully inhibited enzyme, 1 = untreated enzyme | activation factor at 5 µM | 96,000 tested, under 10 active;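 active = activation factor of at least 2 at 5 µM in the primary screen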;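 also: 0 = wells with 2.5 mM tranylcypromine and 1 = vehicle-only wells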
Plk1 PBD FP: Plk1 polo box domain binding inhibitors, primary screen, biochemical, fluorescence polarization; inhibition, %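 (tested at about 20 µM)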; 97,000 compounds, 0.13% hits; Plk1 PBD phosphopeptide binding; in the data active = inhibition above about 34%, passing the limit was not always enough
* = called active by the depositor; / = no result given; ! = not confirmed by another sample. Rows were chosen to be rich in hits. Some 28% of all compounds tested hit in one or more screens of this group.

SMILES	PLK1 kinase inh	CYP2C9 inh	CYP2C9 act	CYP2C19 inhib	CYP2C19 activ	Plk1 PBD FP
Cc1cccc(C(CC(=O)O)n2cccc2)c1 (centres undefined)	-8	76*	0.2	6	0.9	-14
O=C(NCCc1csc(-c2ccc(C(F)(F)F)cc2)n1)c1cccs1	-32	75*	0.2	41	0.6	-5
CCOC(=O)c1ccc(NC2c3ccccc3C(=O)N2c2ccccn2)cc1 (centres undefined)	-2	22	0.8	18	0.8	10
CCc1ccc(NC(=O)c2ccccc2NC(=O)C2CCCO2)cc1 (centres undefined)	-10	59*	0.4	21	0.8	-23
CC1CCCCC1NC(=O)c1ccc2c(c1)[nH]c(=O)n2C1CCCC1 (centres undefined)	-11	76*	0.2	43	0.6	-13
O=C(c1cccs1)N1CCCc2ccccc21	-13	37	0.6	64*	0.4	2
O=C(CN1C(=O)CSC1=O)c1ccccc1	-2	13	0.9	1	1	-14
C=CCn1c(SCC(=O)c2cc(C)n(CC3CCCO3)c2C)nnc1-c1ccccc1 (centres undefined)	-5	8	0.9	73*	0.3	-13
C=CCOC(=O)COc1ccc2c(C)c(CC)c(=O)oc2c1	-10	-4	1	64*	0.4	-14
COc1ccccc1NS(=O)(=O)c1cccc(C(=O)OCC(=O)Nc2cc(C)on2)c1	-5	38	0.6	40	0.6	3
COc1ccccc1NC(=O)CSc1nnc(CC(=O)Nc2cccc(C(F)(F)F)c2)n1C	3	-49	1.5	51*	0.5	-3
O=C(Cn1nnc(-c2ccccc2NC(=O)c2ccco2)n1)NC1CCCCC1	-18	64*	0.4	26	0.7	-12
Cc1cc(C)c2nc(N3CCCC(C(=O)N4CCN(c5ncccn5)CC4)C3)sc2c1 (centres undefined)	-4	47	0.5	24	0.8	16
CNC(=O)c1ccc(-c2sc3nc(N4CCOCC4)c4c(c3c2N)CCCC4)o1	9	94*	0.1	92*	0.1	-9
O=C(O)CCC(=O)CCC(=O)c1ccccc1	-5	-2	1	4	1	-10
CCN1CCc2c(C#N)c(N3CCOCC3)nc(N3CCOCC3)c2C1	6	18	0.8	-3	1	9
Cc1ccc(-c2nc(CS(=O)(=O)CC(=O)N3CC(C)CC(C)C3)c(C)o2)cc1 (centres undefined)	/	71*	0.3	41	0.6	/
CCCCN(C(=O)NC(=O)Nc1ccccc1OCC)S(C)(=O)=O	-12	79*	0.2	54*	0.5	8
O=C(CC1NC(=O)NC1=O)Nc1ccccc1 (centres undefined)	-8	68*	0.3	10	0.9	8
CC1=NN(C(=O)c2ccc(Br)cc2)C(O)(C(F)(F)OC(F)(F)F)C1 (centres undefined)	-15	24	0.8	53*	0.5	27
CCC(C)NC(=O)c1ccccc1NC(=O)COc1ccc(OC)cc1 (centres undefined)	11	73*	0.3	51*	0.5	-1
O=C(Nc1cc(C(F)(F)F)ccc1N1CCOCC1)c1ccc(Cl)nc1	-10	37	0.6	76*	0.2	-4
Cc1nc2nc[nH]n2c(=O)c1CCC(C)C	34	25	0.8	10	0.9	17
Nn1c(SCC(=O)Nc2ccc3c(c2)OCO3)nnc1C1CCCCC1	-13	40	0.6	14	0.9	9
O=C(NCc1ccccc1)C1COc2ccccc2O1 (centres undefined)	-5	/	/	/	/	19
SMILES	PLK1 kinase inh	CYP2C9 inh	CYP2C9 act	CYP2C19 inhib	CYP2C19 activ	Plk1 PBD FP
COc1ccccc1-c1nc(-c2cccc(C)c2)no1	-8	-17	1.2	49	0.5	-8
CCCOc1ccccc1C(=O)N(Cc1ccco1)C1CCS(=O)(=O)C1 (centres undefined)	-6	0	1	-3	1	-25
COC(=O)COc1ccc(S(=O)(=O)N2CCN(c3ccc(F)cc3)CC2)cc1	-8	46	0.5	24	0.8	8
CCOC(=O)C1C(=O)NC(c2ccccc2)=NC1c1ccc(Cl)cc1 (centres undefined)	-10	20	0.8	57*	0.4	13
C=CCOC(=O)COc1ccc2c(C)c(C)c(=O)oc2c1	/	-42	1.4	55*	0.4	/
COc1ccccc1Nc1ncnc2ccccc12	-3	15	0.9	17	0.8	20
COc1ccccc1N(CC(=O)Nc1ccccc1C(=O)NC(C)C)S(C)(=O)=O	9	41	0.6	-1	1	-3
CCC(NC(=O)NCCCn1ccnc1)(C(F)(F)F)C(F)(F)F	/	85*	0.2	97*	0	/
CCCCCCn1c(C(C)NC(=O)c2ccco2)nc2ccccc21 (centres undefined)	-11	56*	0.4	42	0.6	2
O=C(CSc1cccc2cccnc12)OCC(=O)c1ccccc1	-6	-157	2.6*	28	0.7	-22
CCn1c(CSc2nc(C)cc(C)n2)nnc1SCC(=O)N1CCCc2ccccc21	-8	-74	1.7	47	0.5	-18
COc1ccc(OC)c(NC(=O)C2COc3ccccc3O2)c1 (centres undefined)	-9	16	0.8	67*	0.3	-3
O=c1[nH]ncn2cccc12	4	-13	1.1	-6	1.1	11
COC(=O)c1ccc(CSc2nc3c(c(=O)n2-c2ccc(C)cc2)SCC3)o1	/	93*	0.1	65*	0.4	/
O=C(Oc1cccc([N+](=O)[O-])c1)c1cc(-c2ccccc2)nc2ccccc12	-1	18	0.8	2	1	-11
Cc1ccc(NC(=O)c2ccco2)c(NC(=O)CN2C(=O)c3ccccc3C2=O)c1	-8	12	0.9	2	1	3
COc1ccc(C(=O)COC(=O)CCn2nnc(-c3cccc(O)c3OC)n2)cc1	1	0	1	8	0.9	6
CCOC(=O)N1CCN(CCC(=O)Nc2cccc(Br)c2)CC1	-3	58*!	0.4	65*!	0.3	-22
O=C(CSc1ncnc2c1nnn2Cc1ccccc1F)N1CCN(c2ccccc2)CC1	-5	/	/	/	/	25
Cc1c(C(=O)NCC2CCCO2)oc2ccc(S(=O)(=O)N3CC(C)CC(C)C3)cc12 (centres undefined)	-10	59*	0.4	34	0.7	-6
Cc1ccc(C(=O)CSc2nnc(COc3cc(C)cc(C)c3)o2)cc1	-11	26	0.7	7	0.9	3
